How the values were obtained:
Conditions in all cases: concentration: 1 μM,replicates: in singlicate; n = 1
FGFR1 = test system: FGFR1
FGFR2 = test system: FGFR2
FGFR3 = test system: FGFR3
FGFR4 = test system: FGFR4
FGR = test system: FGR
FLT1 = test system: FLT1
FLT3-autoinhibited = test system: FLT3-autoinhibited
FLT3 = test system: FLT3
FLT4 = test system: FLT4
FRK = test system: FRK
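Note: KINOMEscan kinase panel screen.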

Compound	%Inh (FGFR1)	%Inh (FGFR2)	%Inh (FGFR3)	%Inh (FGFR4)	%Inh (FGR)	%Inh (FLT1)	%Inh (FLT3-autoinhibited)	%Inh (FLT3)	%Inh (FLT4)	%Inh (FRK)
CS(=O)(=O)c1cccc(CNc2nc(Nc3ccc4c(c3)[C@@H]3C[C@@H]4CNC3=O)ncc2C(F)(F)F)c1	86%	85%	73%	92.1%	31%	94.4%	75%	99.6%	99.4%	0%
CC(C(=O)NC1CCN(c2ccnc(Nc3ccc(F)cc3)n2)C1)c1ccc(Cl)cc1 (stereo not drawn) [GSK1379713]	0%	11%	9%	0%	0%	33%	0%	8%	0%	0%
Cn1ccc2ncnc(Oc3ccc(NC(=O)Nc4cccc(C(F)(F)F)c4)c(F)c3)c21	0%	14%	5%	3%	3%	98.9%	38%	98%	99.9%	85%
C[C@@H]1CNc2c(sc3ccc4nc(-c5ccncc5)ccc4c23)C(=O)N1	9%	0%	0%	26%	40%	3%	0%	0%	4%	10%
O=C(Nc1n[nH]c2cc(-c3ccco3)ccc12)C1CC1 [SB-737447]	14%	0%	6%	0%	0%	0%	4%	59%	0%	0%
COc1cccc(OC)c1C(=O)Nc1cccc(-c2nn3ccccc3c2-c2ccnc(Nc3cccc(F)c3)n2)c1 [GSK361065]	11%	0%	0%	0%	23%	32%	0%	49%	27%	16%
CNC(=O)c1ccccc1Nc1nc(Nc2cccc(CS(C)(=O)=O)c2)ncc1C.O=CO [GSK1520489]	99.9%	99.3%	99.8%	94.6%	99.2%	98.2%	89%	99.1%	100%	98.2%
C[C@@H]1CNc2c(sc3ccc4nc(-c5ccc(O)cc5)ccc4c23)C(=O)N1	14%	16%	12%	31%	0%	6%	6%	16%	0%	0%
O=C(Nc1ccc(Oc2ccc3nc(NC(=O)C4CC4)cn3n2)c(F)c1)c1cccn(-c2ccccc2)c1=O	0%	9%	11%	6%	73%	98.3%	43%	98.2%	99.4%	45%
C[C@@H](Oc1cc(-n2cnc3cc(-c4ccncc4)ccc32)sc1C(N)=O)c1ccccc1Cl [GSK479719]	46%	57%	71%	34%	40%	54%	24%	97.3%	97.1%	15%
CCN1CCN(CCCC(=O)Nc2n[nH]c3nc(-c4ccc(O)cc4)c(Br)cc23)CC1 [SB-731579]	0%	0%	0%	0%	0%	0%	0%	61%	0%	0%
CCn1c(-c2nonc2N)nc2cncc(Br)c21 [SB-738004]	3%	69%	24%	2%	17%	21%	53%	0%	19%	0%
Cc1ccc(Nc2ccnc(Nc3ccc4c(c3)CS(=O)(=O)C4)n2)cc1O.Cl [GW579362]	84%	79%	73%	41%	97%	99.6%	92.7%	99%	100%	99.1%
Cc1cccc(-c2nc(Nc3ccncc3)c3sccc3n2)n1 [GW869641]	16%	0%	7%	8%	11%	26%	14%	41%	15%	1%
c1ccc(Oc2ccc(Nc3ccnc4ccc(-c5ccccn5)cc34)cc2)cc1 [GW407034]	0%	34%	25%	4%	69%	14%	0%	0%	3%	38%
